Data on eight sequences can be found in article PMC7862700, “An all-to-all approach to the identification of sequence-specific readers for epigenetic DNA modifications on cytosine”.

Assay in all cases: DAPPL (digital affinity profiling via proximity ligation, sequencing); 10 mM Tris-HCl pH 7.5, 50 mM NaCl, 1 mM DTT, 4% glycerol, room temperature, 30 min; GST-TFs on glutathione beads, 16-mer random dsDNA library, 0.1% formaldehyde crosslink after washing; high values mean tight binding
For assay [1], the target named is T1, FEV (Homo sapiens, UniProt Q99581 1-238).
T1 sequence: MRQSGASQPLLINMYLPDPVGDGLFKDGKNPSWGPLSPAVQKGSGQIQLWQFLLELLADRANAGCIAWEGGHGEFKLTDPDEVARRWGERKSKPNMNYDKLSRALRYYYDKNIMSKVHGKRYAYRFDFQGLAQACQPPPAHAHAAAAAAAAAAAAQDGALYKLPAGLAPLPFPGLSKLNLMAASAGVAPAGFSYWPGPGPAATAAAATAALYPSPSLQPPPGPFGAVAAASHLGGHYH
The conditions noted are these: protein: recombinant; tags: N-terminal GST; dsDNA, one strand shown. The method in brief: (§1)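 Pools were built from human transcription factors expressed in yeast as GST fusions, captured on glutathione beads and DNA-barcoded, along with a tag-only sample. Incubation with 200 nmole of a 16-mer random double-stranded DNA library lasted 30 min at room temperature in Tris/NaCl/DTT/glycerol buffer, and was followed by washing, 0.1% formaldehyde crosslinking, proximity ligation, PCR amplification and Illumina NextSeq500 sequencing. Binding signal is the quotient of each hexamer's read frequency for a factor and its frequency for the tag-only sample.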

For assay [2], the target named is ETV5 (Homo sapiens, UniProt P41161 1-510). The conditions noted are these: protein: recombinant; tags: N-terminal GST; dsDNA, one strand shown. The method in brief: as §1
Sequence of ETV5 (P41161 whole entry): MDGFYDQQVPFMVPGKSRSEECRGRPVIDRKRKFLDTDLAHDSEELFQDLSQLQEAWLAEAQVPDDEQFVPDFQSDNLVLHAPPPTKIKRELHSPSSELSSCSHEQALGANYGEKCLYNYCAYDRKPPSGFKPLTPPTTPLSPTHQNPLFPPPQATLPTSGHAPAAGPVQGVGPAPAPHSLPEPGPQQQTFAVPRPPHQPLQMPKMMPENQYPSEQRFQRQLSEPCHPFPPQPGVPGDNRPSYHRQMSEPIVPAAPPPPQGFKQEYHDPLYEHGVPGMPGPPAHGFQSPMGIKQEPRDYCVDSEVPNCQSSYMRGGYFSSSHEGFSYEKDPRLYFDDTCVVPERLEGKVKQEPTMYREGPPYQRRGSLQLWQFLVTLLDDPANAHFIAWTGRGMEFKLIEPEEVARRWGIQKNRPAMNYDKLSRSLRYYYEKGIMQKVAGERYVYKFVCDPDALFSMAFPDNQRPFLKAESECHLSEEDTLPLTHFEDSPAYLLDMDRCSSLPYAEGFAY
Assay [3] addresses HSF1 (Homo sapiens, UniProt Q00613 1-529). Conditions: protein: recombinant; tags: N-terminal GST; chain copies: 3; dsDNA, one strand shown. The method, boiled down: as §1
In assay [4] the target is T2, SPIC (Homo sapiens, UniProt Q8N5J4 1-248).
T2 sequence: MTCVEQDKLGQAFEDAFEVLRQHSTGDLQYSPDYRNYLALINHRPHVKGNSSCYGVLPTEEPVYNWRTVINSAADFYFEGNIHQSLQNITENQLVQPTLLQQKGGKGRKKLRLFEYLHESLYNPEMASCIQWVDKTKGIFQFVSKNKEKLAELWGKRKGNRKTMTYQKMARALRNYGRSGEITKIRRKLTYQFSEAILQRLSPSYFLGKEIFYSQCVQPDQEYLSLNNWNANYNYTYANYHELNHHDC
The conditions noted are these: protein: recombinant; tags: N-terminal GST; dsDNA, one strand shown. The method in brief: as §1

The target in assay [5] is ELF4 (Homo sapiens, UniProt Q99607 1-663). The conditions noted are these: protein: recombinant; tags: N-terminal GST; dsDNA, one strand shown. The method, boiled down: as §1
Sequence of ELF4 (Q99607 whole entry): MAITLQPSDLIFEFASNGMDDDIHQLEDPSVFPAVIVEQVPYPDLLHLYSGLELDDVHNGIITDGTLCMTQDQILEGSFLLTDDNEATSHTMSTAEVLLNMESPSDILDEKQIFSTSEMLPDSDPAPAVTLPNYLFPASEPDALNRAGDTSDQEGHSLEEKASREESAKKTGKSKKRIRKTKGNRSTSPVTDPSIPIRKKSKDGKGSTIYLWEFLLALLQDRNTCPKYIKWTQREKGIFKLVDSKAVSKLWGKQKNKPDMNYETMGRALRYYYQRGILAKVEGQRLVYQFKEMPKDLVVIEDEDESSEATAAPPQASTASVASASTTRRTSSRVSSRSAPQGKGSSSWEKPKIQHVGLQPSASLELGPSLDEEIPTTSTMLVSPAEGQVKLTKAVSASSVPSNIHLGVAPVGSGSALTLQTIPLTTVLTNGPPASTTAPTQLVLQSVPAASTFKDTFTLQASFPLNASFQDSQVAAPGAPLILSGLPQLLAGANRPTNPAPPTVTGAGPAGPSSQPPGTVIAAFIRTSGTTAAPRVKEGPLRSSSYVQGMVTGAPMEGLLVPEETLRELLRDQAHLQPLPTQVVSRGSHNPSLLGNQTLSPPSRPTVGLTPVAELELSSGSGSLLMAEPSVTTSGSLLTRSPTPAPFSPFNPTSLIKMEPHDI
Assay [6] concerns the target T3, ELK4 (Homo sapiens, UniProt P28324-2 1-405).
T3 sequence: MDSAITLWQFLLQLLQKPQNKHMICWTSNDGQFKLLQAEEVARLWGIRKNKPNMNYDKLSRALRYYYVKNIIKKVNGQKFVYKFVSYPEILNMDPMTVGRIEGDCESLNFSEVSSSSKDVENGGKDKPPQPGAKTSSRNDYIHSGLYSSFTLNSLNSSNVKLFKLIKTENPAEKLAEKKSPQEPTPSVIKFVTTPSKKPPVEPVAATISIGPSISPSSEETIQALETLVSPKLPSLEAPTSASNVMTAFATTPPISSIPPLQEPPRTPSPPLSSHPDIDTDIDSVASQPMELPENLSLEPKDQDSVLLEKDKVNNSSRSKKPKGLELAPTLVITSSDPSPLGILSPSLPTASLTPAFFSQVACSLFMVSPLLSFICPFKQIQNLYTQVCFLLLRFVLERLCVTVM
Conditions: protein: recombinant; tags: N-terminal GST; dsDNA, one strand shown. The method, boiled down:
as §1

Assay [7] addresses T4, ETV2 (Homo sapiens, UniProt O00321 1-342).
T4 sequence: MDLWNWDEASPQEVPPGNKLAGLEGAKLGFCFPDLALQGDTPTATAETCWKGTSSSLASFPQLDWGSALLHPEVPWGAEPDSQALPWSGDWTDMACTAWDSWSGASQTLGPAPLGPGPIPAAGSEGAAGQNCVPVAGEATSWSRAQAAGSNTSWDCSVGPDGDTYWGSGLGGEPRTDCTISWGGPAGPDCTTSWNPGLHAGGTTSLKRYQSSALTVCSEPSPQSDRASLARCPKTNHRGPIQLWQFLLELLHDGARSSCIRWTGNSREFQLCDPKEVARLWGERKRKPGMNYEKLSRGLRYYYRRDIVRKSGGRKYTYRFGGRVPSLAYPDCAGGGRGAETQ
Conditions: protein: recombinant; tags: N-terminal GST; dsDNA, one strand shown. The method, boiled down: as §1

The target of assay [8] is T5, ELF3 (Homo sapiens, UniProt P78545 1-371).
T5 sequence: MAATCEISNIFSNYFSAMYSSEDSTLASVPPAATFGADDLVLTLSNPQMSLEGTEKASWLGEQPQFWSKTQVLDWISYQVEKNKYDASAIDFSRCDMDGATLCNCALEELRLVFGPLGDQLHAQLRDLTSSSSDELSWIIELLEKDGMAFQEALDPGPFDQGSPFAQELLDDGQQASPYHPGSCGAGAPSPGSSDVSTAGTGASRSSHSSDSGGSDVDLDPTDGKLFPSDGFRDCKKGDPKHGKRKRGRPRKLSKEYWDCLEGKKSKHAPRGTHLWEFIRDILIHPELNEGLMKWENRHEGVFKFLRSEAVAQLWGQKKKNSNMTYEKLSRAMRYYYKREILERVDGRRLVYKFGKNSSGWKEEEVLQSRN
Conditions: protein: recombinant; tags: N-terminal GST; dsDNA, one strand shown. The method in brief: as §1

The target of assay [9] is CRX (Homo sapiens, UniProt O43186 1-299). The conditions noted are these: protein: recombinant; tags: N-terminal GST; dsDNA, one strand shown. The method in brief:
as §1

Assay [10] has as its target ETV1 (Homo sapiens, UniProt P50549 1-477). The conditions noted are these: protein: recombinant; tags: N-terminal GST; dsDNA, one strand shown. The method, boiled down:
as §1

Sequence of HSF1 (Q00613 whole entry): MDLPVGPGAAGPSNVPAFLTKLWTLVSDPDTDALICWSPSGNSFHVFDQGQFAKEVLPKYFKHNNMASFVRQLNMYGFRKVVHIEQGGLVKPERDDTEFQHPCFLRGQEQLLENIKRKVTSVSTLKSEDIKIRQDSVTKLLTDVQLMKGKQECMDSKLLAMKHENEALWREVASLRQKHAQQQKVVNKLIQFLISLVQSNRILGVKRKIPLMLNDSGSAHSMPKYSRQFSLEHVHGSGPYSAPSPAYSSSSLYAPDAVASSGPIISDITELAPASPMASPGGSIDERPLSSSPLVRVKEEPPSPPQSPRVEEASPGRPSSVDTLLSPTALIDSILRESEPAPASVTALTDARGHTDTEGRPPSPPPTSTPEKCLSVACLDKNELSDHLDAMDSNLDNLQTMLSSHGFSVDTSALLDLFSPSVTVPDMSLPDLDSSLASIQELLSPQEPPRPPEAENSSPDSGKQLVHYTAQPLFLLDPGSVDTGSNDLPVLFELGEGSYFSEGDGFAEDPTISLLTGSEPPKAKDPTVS
Sequence of ETV1 (P50549 whole entry): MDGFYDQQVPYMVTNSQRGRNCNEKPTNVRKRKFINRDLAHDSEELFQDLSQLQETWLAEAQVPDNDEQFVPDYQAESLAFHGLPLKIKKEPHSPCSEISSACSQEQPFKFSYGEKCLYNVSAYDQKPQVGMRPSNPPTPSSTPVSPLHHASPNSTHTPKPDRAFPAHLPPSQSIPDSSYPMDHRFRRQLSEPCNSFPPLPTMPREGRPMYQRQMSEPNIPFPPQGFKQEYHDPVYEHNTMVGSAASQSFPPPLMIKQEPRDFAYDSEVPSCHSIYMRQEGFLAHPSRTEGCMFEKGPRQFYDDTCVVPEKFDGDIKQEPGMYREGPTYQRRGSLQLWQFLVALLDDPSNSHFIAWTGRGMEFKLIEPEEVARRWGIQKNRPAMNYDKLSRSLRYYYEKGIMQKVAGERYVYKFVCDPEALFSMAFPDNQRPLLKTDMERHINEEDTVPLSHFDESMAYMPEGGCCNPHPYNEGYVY
Sequence of CRX (O43186 whole entry): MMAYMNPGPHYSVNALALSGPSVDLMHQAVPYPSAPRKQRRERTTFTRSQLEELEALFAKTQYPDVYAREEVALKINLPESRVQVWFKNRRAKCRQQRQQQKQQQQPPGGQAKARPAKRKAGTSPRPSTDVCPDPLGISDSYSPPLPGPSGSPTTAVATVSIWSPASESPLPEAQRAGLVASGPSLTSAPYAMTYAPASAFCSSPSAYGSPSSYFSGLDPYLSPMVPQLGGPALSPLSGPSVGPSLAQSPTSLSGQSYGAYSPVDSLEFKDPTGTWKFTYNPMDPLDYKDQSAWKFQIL

AATTGA: the binding signal in assay [1] is 1.11 fold enrichment (6-mer frequency, TF over GST control); in assay [2], 1.22 fold enrichment (6-mer frequency, TF over GST control); in [3], 1.05 fold enrichment (6-mer frequency, TF over GST control); in assay [4], 1.1 fold enrichment (6-mer frequency, TF over GST control); in [5] it was 1.18 fold enrichment (6-mer frequency, TF over GST control); in [6] it was 1.18 fold enrichment (6-mer frequency, TF over GST control). In addition, the binding signal in [7] was 1.18 fold enrichment (6-mer frequency, TF over GST control); in assay [8], 1.3 fold enrichment (6-mer frequency, TF over GST control); in assay [9], 1.1 fold enrichment (6-mer frequency, TF over GST control); in assay [10], 1.21 fold enrichment (6-mer frequency, TF over GST control).

As for CTGCAT, the binding signal was 1.54 fold enrichment (6-mer frequency, TF over GST control) in assay [1]; 1.46 fold enrichment (6-mer frequency, TF over GST control) in assay [2]; 1.12 fold enrichment (6-mer frequency, TF over GST control) in [3]; 1.32 fold enrichment (6-mer frequency, TF over GST control) in [4]; 1.43 fold enrichment (6-mer frequency, TF over GST control) in [5]; 1.39 fold enrichment (6-mer frequency, TF over GST control) in assay [6]. Besides, the binding signal in assay [7] was 1.28 fold enrichment (6-mer frequency, TF over GST control); in [8] it was 1.4 fold enrichment (6-mer frequency, TF over GST control); in assay [9] it was 1.12 fold enrichment (6-mer frequency, TF over GST control); in [10], 1.29 fold enrichment (6-mer frequency, TF over GST control).

For the sequence TTGCTT, the binding signal is 1.16 fold enrichment (6-mer frequency, TF over GST control) in assay [1]; 1.24 fold enrichment (6-mer frequency, TF over GST control) in assay [2]; 1.1 fold enrichment (6-mer frequency, TF over GST control) in assay [3]; 1.38 fold enrichment (6-mer frequency, TF over GST control) in assay [4]; 1.24 fold enrichment (6-mer frequency, TF over GST control) in assay [5]; 1.24 fold enrichment (6-mer frequency, TF over GST control) in assay [6]. Moreover, the binding signal in assay [7] was 1.16 fold enrichment (6-mer frequency, TF over GST control); in [8], 1.31 fold enrichment (6-mer frequency, TF over GST control); in assay [9], 1.24 fold enrichment (6-mer frequency, TF over GST control); in [10] it was 1.25 fold enrichment (6-mer frequency, TF over GST control).

For the sequence ATTGTT, the binding signal in assay [1] is 1.52 fold enrichment (6-mer frequency, TF over GST control); in assay [2], 1.57 fold enrichment (6-mer frequency, TF over GST control); in assay [3], 1.63 fold enrichment (6-mer frequency, TF over GST control); in assay [4] it was 1.45 fold enrichment (6-mer frequency, TF over GST control); in assay [5], 1.41 fold enrichment (6-mer frequency, TF over GST control); in [6], 1.4 fold enrichment (6-mer frequency, TF over GST control). In addition, the binding signal in assay [7] was 1.57 fold enrichment (6-mer frequency, TF over GST control); in assay [8], 1.49 fold enrichment (6-mer frequency, TF over GST control); in assay [9], 1.55 fold enrichment (6-mer frequency, TF over GST control); in [10], 1.47 fold enrichment (6-mer frequency, TF over GST control).

As to CTTCAG, the binding signal was 1.26 fold enrichment (6-mer frequency, TF over GST control) in assay [1]; 1.21 fold enrichment (6-mer frequency, TF over GST control) in assay [2]; 1.23 fold enrichment (6-mer frequency, TF over GST control) in [3]; 1.26 fold enrichment (6-mer frequency, TF over GST control) in [4]; 1.34 fold enrichment (6-mer frequency, TF over GST control) in assay [5]; 1.41 fold enrichment (6-mer frequency, TF over GST control) in [6]. The binding signal was 1.23 fold enrichment (6-mer frequency, TF over GST control) in [7]; 1.39 fold enrichment (6-mer frequency, TF over GST control) in [8]; 1.16 fold enrichment (6-mer frequency, TF over GST control) in [9]; 1.33 fold enrichment (6-mer frequency, TF over GST control) in assay [10].

As to TCATCT, the binding signal in assay [1] is 1.08 fold enrichment (6-mer frequency, TF over GST control); in [2], 1.19 fold enrichment (6-mer frequency, TF over GST control); in assay [3] it was 1.44 fold enrichment (6-mer frequency, TF over GST control); in assay [4], 1.32 fold enrichment (6-mer frequency, TF over GST control); in assay [5], 1.18 fold enrichment (6-mer frequency, TF over GST control); in assay [6] it was 1.59 fold enrichment (6-mer frequency, TF over GST control). Moreover, the binding signal in assay [7] is 1.38 fold enrichment (6-mer frequency, TF over GST control); in [8], 1.37 fold enrichment (6-mer frequency, TF over GST control); in [9], 1.5 fold enrichment (6-mer frequency, TF over GST control); in [10], 1.15 fold enrichment (6-mer frequency, TF over GST control).

On to AATACA, for which the binding signal in [1] is 1.38 fold enrichment (6-mer frequency, TF over GST control); in assay [2] it was 1.33 fold enrichment (6-mer frequency, TF over GST control); in assay [3], 1.25 fold enrichment (6-mer frequency, TF over GST control); in [4] it was 1.21 fold enrichment (6-mer frequency, TF over GST control); in assay [5] it was 1.3 fold enrichment (6-mer frequency, TF over GST control); in assay [6], 1.29 fold enrichment (6-mer frequency, TF over GST control). Moreover, the binding signal in assay [7] is 1.45 fold enrichment (6-mer frequency, TF over GST control); in assay [8] it was 1.18 fold enrichment (6-mer frequency, TF over GST control); in assay [9] it was 1.33 fold enrichment (6-mer frequency, TF over GST control); in [10], 1.31 fold enrichment (6-mer frequency, TF over GST control).

With TGTTTT, the binding signal in assay [1] was 1.24 fold enrichment (6-mer frequency, TF over GST control); in assay [2], 1.42 fold enrichment (6-mer frequency, TF over GST control); in assay [3] it was 1.21 fold enrichment (6-mer frequency, TF over GST control); in assay [4], 1.36 fold enrichment (6-mer frequency, TF over GST control); in [5], 1.37 fold enrichment (6-mer frequency, TF over GST control); in [6] it was 1.35 fold enrichment (6-mer frequency, TF over GST control). Moreover, the binding signal in assay [7] was 1.38 fold enrichment (6-mer frequency, TF over GST control); in assay [8], 1.33 fold enrichment (6-mer frequency, TF over GST control); in assay [9] it was 1.23 fold enrichment (6-mer frequency, TF over GST control); in assay [10] it was 1.29 fold enrichment (6-mer frequency, TF over GST control).
